The values that follow come from PubChem BioAssay.

Assay [1] has as its system Human papillomavirus type 1a protein E7 (residues 44-93). In words: HPV1a E7 fragment binders on microarrays, primary screen, biochemical, small-molecule microarray, residues 44-93, 635 nm fluorescence (AID 1108).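 Note: E7 fragment applied at 1 µg/mL in TBST for 1 h at 4 C; score combines spot fluorescence with its signal to noise ratio.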 The note with it: small-molecule microarray binding, fluorescence 635 nm; higher = more signal.
A short description of assay [2]: modulators of HCV replicon luciferase signal, primary screen, HCV replication inhibitor project, Huh7 cells, luciferase reporter (AID 1109).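 Note: huh7 hepatoma cells harbouring a luciferase neomycin HCV replicon reporter; luciferase luminescence as measure of HCV replicon replication; test concentration not given here.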 Conditions: 48 h, higher = more signal. A general note: A replicon is a self-replicating genome or part of one, used to study replication in cells.
In assay [3] the target is Left-right determination factor 2 (Homo sapiens) (UniProt O00292). As to the kind of experiment: LEFTY2 binders on small-molecule microarrays, primary screen, biochemical, small-molecule microarray, 635 nm fluorescence scan (AID 1110). Conditions: LEFTY2 binding, higher = more signal.
Left-right determination factor 2 (Homo sapiens), sequence (O00292 whole entry, looked up): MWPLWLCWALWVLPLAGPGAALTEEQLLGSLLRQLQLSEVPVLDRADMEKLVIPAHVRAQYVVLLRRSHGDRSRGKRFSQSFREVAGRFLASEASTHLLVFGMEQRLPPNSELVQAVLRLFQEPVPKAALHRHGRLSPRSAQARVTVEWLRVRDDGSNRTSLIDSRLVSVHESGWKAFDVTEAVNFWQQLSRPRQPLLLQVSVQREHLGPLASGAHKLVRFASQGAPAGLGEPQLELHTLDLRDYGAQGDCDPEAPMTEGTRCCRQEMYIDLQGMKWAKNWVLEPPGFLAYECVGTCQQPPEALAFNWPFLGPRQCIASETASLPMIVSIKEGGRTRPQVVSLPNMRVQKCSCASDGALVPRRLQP
In assay [4] the target is Calmodulin-1 (Homo sapiens) (UniProt P0DP23). In words: CALM1 binders on microarrays, EGTA buffer, profiling panel, biochemical, small-molecule microarray, Cy5-labelled CALM1 (AID 1111).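 Note: labelled calmodulin applied in Tris saline Tween buffer holding calcium plus EGTA and DTT.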 The note with it: Cy5-CALM1 binding fluorescence, higher = more signal.
For assay [5] the target is unchanged. As to the kind of experiment: calcium-bound CALM1 binders on microarrays, profiling panel, artefact control for SMM control-protein annotation, biochemical, small-molecule microarray, Cy5-labelled CALM1, plus calcium (AID 1112).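 Note: score merges spot fluorescence with signal to noise from triplicate slides.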 Conditions: Cy5-CALM1 binding fluorescence, higher = more signal.
The nature of assay [6]: small-molecule microarray binders of probe aWnt5a, primary screen, biochemical, biotinylated probe, 635/667 nm fluorescence (AID 1113).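 Note: score merges 667 nm fluorescence intensity with signal-to-noise per printed feature.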 Conditions: higher = more signal.
A short description of assay [7]: small-molecule microarray binders of probe aShh, primary screen, biochemical, biotinylated probe, 635/667 nm fluorescence (AID 1114).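 Note: probe is biotin-labelled aShh protein from a stem cell growth factor screen; measures binding of labelled protein to compounds printed on the slide; score merges feature fluorescence at 667 nm with signal-to-noise.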 Conditions: higher = more signal.
The nature of assay [8]: small-molecule microarray binders of probe aNog, primary screen, biochemical, biotinylated probe, 635/667 nm fluorescence (AID 1115).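 Note: probe is biotinylated aNog protein used at 0.15 µg/mL for 1 h at 4 C; z-score combines 667 nm fluorescence of each spot with its signal to noise.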 The note with it: higher = more signal.
Assay [9] has as its target Torsin-1A-interacting protein 1 (Homo sapiens) (UniProt Q5JTV8). In words: LAP1 binders from COS7 cell lysate, primary screen, small-molecule microarray, 635/667 nm fluorescence (AID 1116). Conditions: COS7-hLAP1 lysate binding, 635 nm fluorescence, higher = more signal.
In assay [10] the target is Alpha-bungarotoxin (Bungarus multicinctus) (UniProt P60615). In words: alpha-bungarotoxin binders on microarray, profiling panel, artefact control for SMM control protein annotation, biochemical, small-molecule microarray, Alexa647 label, 635/667 nm fluorescence (AID 1117). Conditions: alpha-BTX-A647 binding fluorescence, higher = more signal.
Alpha-bungarotoxin (Bungarus multicinctus), sequence (P60615 whole entry, looked up): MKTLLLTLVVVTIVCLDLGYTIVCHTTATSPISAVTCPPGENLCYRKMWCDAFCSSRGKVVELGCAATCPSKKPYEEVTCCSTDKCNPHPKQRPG

Torsin-1A-interacting protein 1 (Homo sapiens), sequence (Q5JTV8 whole entry, looked up): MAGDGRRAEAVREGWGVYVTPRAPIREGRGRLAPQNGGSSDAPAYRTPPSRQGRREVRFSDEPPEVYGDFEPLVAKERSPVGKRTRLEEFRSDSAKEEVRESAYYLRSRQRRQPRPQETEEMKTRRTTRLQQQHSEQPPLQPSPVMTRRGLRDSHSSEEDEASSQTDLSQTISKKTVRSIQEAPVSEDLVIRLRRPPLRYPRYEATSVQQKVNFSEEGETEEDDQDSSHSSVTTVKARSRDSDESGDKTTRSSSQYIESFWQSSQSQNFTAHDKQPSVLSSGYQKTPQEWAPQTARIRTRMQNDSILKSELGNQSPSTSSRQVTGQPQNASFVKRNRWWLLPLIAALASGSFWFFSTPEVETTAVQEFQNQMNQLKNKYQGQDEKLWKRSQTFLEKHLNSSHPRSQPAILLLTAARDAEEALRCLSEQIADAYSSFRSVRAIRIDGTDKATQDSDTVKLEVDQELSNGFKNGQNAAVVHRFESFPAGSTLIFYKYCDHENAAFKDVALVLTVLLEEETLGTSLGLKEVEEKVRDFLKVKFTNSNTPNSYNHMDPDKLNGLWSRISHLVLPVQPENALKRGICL

As to `CO[C@@H]1COC(=O)[C@@H]2CCCN2C(=O)CC=C[C@@H](C)[C@H](OC)COC(=O)[C@@H]2CCCN2C(=O)CC=C[C@H]1C`, the composite z-score in [1] is -0.699; in [3], 0.402; in [4], -1.35; in [5], -2.31; in [6], -0.156; in [7] it was -0.2. The composite z-score in [8] is -0.201; in assay [9], -0.233; in assay [10], -1.09. The compound further returned a z-score in assay [2] of 0.47.

In the case of `CCCNC(=O)[C@@H]1c2ccccc2C(=O)N(Cc2cc(F)cc(C(F)(F)F)c2)[C@H]1c1ccc(CO)cc1`, the composite z-score in assay [1] is 0.0588; in assay [3], 0.498; in [4], 1.04; in assay [5], -0.263; in [6], 0.0079; in assay [7] it was 0.188. Further, the results for the composite z-score in assay [8], in assay [9] and in assay [10] were -0.154, 1.44 and 1.21, respectively. This compound returned a z-score in assay [2] of -0.901.

`CO[C@H]1O[C@H](CO)[C@@H](OC(=O)Nc2ccc3c(c2)OCO3)[C@H](OC(=O)Nc2ccccc2)[C@@H]1OC(=O)Nc1ccccc1`: the composite z-score in assay [1] is 1.45; in [3], -0.0553; in assay [4], 1.01; in assay [5], -0.677; in assay [6], 0.129; in assay [7] it was 0.0796. Also, the composite z-score in [8] turned out to be 0.953; in [9], 0.949; in assay [10] it was 0.902. This compound also returned a z-score in assay [2] of -1.69.

For the compound `CC(C)=C1C(=O)C(c2ccccc2)=C2CN3C(=O)N(CCc4ccccc4)C(=O)[C@]3(Cc3ccccc3)[C@H]21`, the composite z-score in [1] is -1.85; in [3], -1.54; in [4], 1.31; in assay [5], 0.197; in assay [6], -0.0384; in [7], 0.251. The composite z-score in [8] was -0.408; in assay [9], -0.0829; in assay [10] it was -0.496. This compound had a z-score in assay [2] of 0.219.

With `COc1ccc([Si](C)(C)[C@H]2[C@H](CC(=O)N(CCO)Cc3ccccc3)O[C@@]3(C(=O)N(C)c4ccccc43)[C@@H]2C)cc1`, the composite z-score was 1.3 in assay [1]; 0.664 in assay [3]; -0.416 in assay [4]; -0.398 in [5]; -0.0182 in [6]; -0.141 in assay [7]. The composite z-score in assay [8] is -0.52; in assay [9], 0.188; in assay [10], 0.238. The compound also registered a z-score in [2] of -3.22.

With `CCOC(=O)C1=CC[C@@H](c2ccccc2)N(S(=O)(=O)c2ccc(C)cc2)[C@H]1C`, the composite z-score in assay [1] was 1.47; in [3], 0.902; in [4], 0.764; in [5], 0.665; in assay [6], 0.101; in [7] it was -0.214. Moreover, the values for the composite z-score in [8], in assay [9] and in [10] were 0.787, 0.682 and 1.74, respectively. In assay [2], the z-score was -2.88.

For `CO[C@@H]1COC(=O)[C@H](C)NC(=O)CC=C[C@@H](C)[C@H](OC)COC(=O)[C@H](C)NC(=O)CC=C[C@H]1C`, the composite z-score in [1] was 0.0508; in [3], 0.787; in assay [4], -0.202; in assay [5] it was -1.26; in assay [6] it was -0.0684; in assay [7], -0.223. Also, the values for the composite z-score in [8], in assay [9] and in assay [10] were -0.248, 0.0309 and -0.59, respectively. For the same compound, the z-score in assay [2] is -0.0787.

Consider `COc1ccc(-c2cc3c(c(-c4ccccc4)n2)[Si](C(C)C)(C(C)C)O[C@H]3c2ccccc2)cn1`, for which the composite z-score in assay [1] is 0.656; in assay [3], -0.152; in [4], 0.136; in assay [5] it was -0.265; in assay [6] it was -0.0512; in [7] it was -0.0626. Further, the composite z-score is -0.216 in assay [8], -0.126 in assay [9] and 0.599 in assay [10]. In [2], this compound came in with a z-score of -1.4.

Take `O=C(CS)NCCCCCNC(=O)[C@H]1C[C@H]2C(=O)N[C@@H](Cc3ccccc3)C(=O)N2[C@H]1c1ccc(O)cc1`: the composite z-score in assay [1] was 0.151; in [3] it was 0.406; in assay [4] it was 0.741; in assay [5], 0.748; in assay [6], -0.0977; in assay [7], 0.184. Moreover, the values for the composite z-score in assay [8], in [9] and in assay [10] were 0.185, 0.792 and 3, respectively. The z-score in assay [2] is -0.488.

With `CC(C)NC(=O)[C@@]1(Cc2ccccc2I)c2ccccc2C(=O)N(C2CCCCC2)[C@H]1c1ccc(CO)cc1`, the composite z-score is 1.46 in assay [1]; 0.398 in [3]; 1.48 in assay [4]; 0.458 in assay [5]; -0.0792 in assay [6]; 0.448 in assay [7]. Besides, the composite z-score in assay [8] stood at 0.982; in assay [9] it was 0.977; in assay [10], 1.32. In addition, the z-score in assay [2] was -1.21.

Regarding `C=C(/C(=C/C[C@@H](OC(=O)c1ccncc1)c1ccc(CO)o1)c1cnc2ccccc2c1)C(C)C`, the composite z-score in [1] is -1.09; in [3] it was 0.846; in assay [4], 1.64; in assay [5], -0.116; in assay [6], -0.124; in assay [7], -0.0626. Also, the results for the composite z-score in assay [8], in assay [9] and in assay [10] were 0.221, 1.36 and 0.474, respectively. For the same compound, the z-score in [2] was -1.05.

Regarding `COc1ccc([Si](C)(C)[C@H]2[C@H](CC(=O)N3Cc4ccccc4C[C@H]3CO)O[C@@]3(C(=O)N(Cc4cccc(N5CCOC5=O)c4)c4ccccc43)[C@@H]2C)cc1`, the composite z-score was 0.294 in assay [1]; 0.91 in assay [3]; -0.792 in [4]; -1.13 in assay [5]; -0.0731 in [6]; -0.17 in assay [7]. Moreover, the values for the composite z-score in assay [8], in assay [9] and in [10] were 0.232, 0.473 and 0.894, respectively. Further, the z-score in [2] was -3.42.

Regarding `CO[C@H]1COC(=O)CC=C[C@H](C)[C@@H](OC)COC(=O)[C@H](Cc2ccccc2)NC(=O)CC=C[C@@H]1C`, the composite z-score was -1.64 in [1]; 1.12 in assay [3]; -1.67 in assay [4]; -3.12 in assay [5]; -0.144 in [6]; -0.11 in assay [7]. Also, the results for the composite z-score in assay [8], in assay [9] and in assay [10] were -0.537, -0.272 and -1.24, respectively. Further, in assay [2], the z-score is -0.74.

On to `COc1ccc(-c2ccccc2[C@@H]2N[C@H](C(=O)O)CC[C@H]2C)cc1`, for which the composite z-score is 0.404 in assay [1]; 0.594 in [3]; -0.27 in assay [4]; -0.699 in assay [5]; -0.0222 in assay [6]; 0.138 in assay [7]. The composite z-score in [8] came out at 0.432; in assay [9], 0.583; in assay [10] it was 0.288. In assay [2], the z-score was -0.388.

Regarding `C=CC[C@]1(C(N)=O)N=C(c2ccc(OCCCO)cc2)O[C@H]1c1ccccc1CN=[N+]=[N-]`, the composite z-score in assay [1] was 1.03; in [3], -1.11; in assay [4], 1.91; in assay [5], 1.14; in assay [6], -0.124; in assay [7], -0.203. The composite z-score in [8] is 0.165; in assay [9], 1.87; in [10] it was 1.03. This compound returned a z-score in [2] of -1.33.

`O=C1O[C@H](c2ccccc2)[C@H](c2ccccc2)N2[C@H]1[C@@H](C(=O)NC[C@H](O)c1ccccc1)[C@]1(C(=O)Nc3ccc(C#CC4=CCCCC4)cc31)[C@H]2c1ccc(OCCO)cc1`: the composite z-score in [1] is 0.567; in assay [3], 0.377; in assay [4], 0.977; in assay [5] it was 0.385; in assay [6] it was -0.0519; in [7] it was 0.0711. For the same compound, the composite z-score was found to be 0.0884 in assay [8], 0.6 in assay [9] and 1.38 in assay [10]. Also, the z-score in assay [2] is -1.91.

`CCc1cccc(NC(=O)O[C@H]2[C@H](OC(=O)Nc3ccccc3)[C@@H](OC(=O)Nc3ccccc3)[C@@H](OC)O[C@@H]2CO)c1`: the composite z-score was 1.51 in assay [1]; 0.273 in assay [3]; 1.19 in assay [4]; -0.291 in [5]; 0.0267 in assay [6]; 0.19 in [7]. Besides, the figures for the composite z-score in assay [8], in assay [9] and in assay [10] were 1.34, 2.41 and 1.2, respectively. This compound had a z-score in [2] of -3.51.
